Measurements taken from PubChem BioAssay.
Where “and” joins values, the source holds several entries; their conditions need not be identical. Identical values can stand only once. Results filed as inconclusive are left out. Calls of active or inactive are those of the source. Unless noted, how the calls were made is not given here.

Tests used:
[1] = circadian clock period modulators, cell-based, LOPAC library, luminescence reporter (AID 2774); details: circadian reporter cells, at 7 µM, actives lie on both sides;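 further: values are relative to mean of DMSO wells on each plate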
[2] = sensitizers of A549 cells to miR-34 induction, primary screen, imaging, A549 dox-inducible miR-34, nuclei and caspase counts (AID 1347080;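 active means compounds whose cell count with miR-34 switched on is under 0.7 times the count with it off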); details: A549 miR-34 inducible, Hoechst nuclei count, 48 h
[3] = viability rescue of complex I mutant cybrids, primary screen, cell-based, galactose medium, ATP luminescence (AID 1645843;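 active means z-score of at least 1.8 in each of two replicates, scored against plate mean and spread of sample wells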;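 further: positive z means more ATP and so rescue of galactose-driven cybrid death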); details: complex I mutant cybrid cells, 72 h, stronger effect = higher value
[4] = test system: Hepatitis C virus NS3 helicase; test: HCV NS3 helicase inhibitors, primary screen, biochemical, fluorescence polarization, LOPAC1280 library (AID 687035; in the data active means inhibition above about 37%); details: Purified HCV NS3 helicase, Cy5-dT15 ssDNA binding fluorescence polarization; stronger effect = higher value; concentration not given here
[5] = Cy5 fluorescence quenching or enhancement artefacts, artefact control for HCV NS3 helicase inhibitor project, biochemical, LOPAC1280 (AID 687037); details: Cy5-DNA-NS3h complex fluorescence interference counterscreen
[6] = target: ATP-dependent translocase ABCB1 (Homo sapiens) (UniProt P08183); test: MDR1 (ABCB1) efflux transporter inhibition, cell-based (AID 377; in the data active means fluorescence slope change above about 50%); details: MDR1-expressing cells, fluorescent substrate accumulation slope; stronger effect = higher value; concentration not given here
[7] = hESC survival regulators, cell-based (AID 493140); details: human embryonic stem cell survival screen; stronger effect = higher value;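 further: cells exposed to compounds for four days before counting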
[8] = liver-stage malaria parasite growth inhibition, primary screen, cell-based, HepG2, luciferase luminescence, HepG2 viability (AID 624349; in the data active means parasite load remaining mostly below about 12%, no sharp cut-off; inactive means mostly above about 10%;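 further: 100% = mean of DMSO negative control wells on the same plate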); details: P. berghei liver stage in HepG2, luciferase luminescence, concentration not given here; parasite load remaining: stronger effect = lower value; viability: measured here: HepG2 viability without parasites
[9] = stronger effect = lower value, cell number ratio, induced over uninduced
[10] = measured here: relative caspase fold change +Dox/-Dox
[11] = measured here: total cells with miR-34 induction, stronger effect = lower value
[12] = measured here: total cells without miR-34 induction

Chain of ATP-dependent translocase ABCB1 (Homo sapiens) (P08183 whole entry, looked up): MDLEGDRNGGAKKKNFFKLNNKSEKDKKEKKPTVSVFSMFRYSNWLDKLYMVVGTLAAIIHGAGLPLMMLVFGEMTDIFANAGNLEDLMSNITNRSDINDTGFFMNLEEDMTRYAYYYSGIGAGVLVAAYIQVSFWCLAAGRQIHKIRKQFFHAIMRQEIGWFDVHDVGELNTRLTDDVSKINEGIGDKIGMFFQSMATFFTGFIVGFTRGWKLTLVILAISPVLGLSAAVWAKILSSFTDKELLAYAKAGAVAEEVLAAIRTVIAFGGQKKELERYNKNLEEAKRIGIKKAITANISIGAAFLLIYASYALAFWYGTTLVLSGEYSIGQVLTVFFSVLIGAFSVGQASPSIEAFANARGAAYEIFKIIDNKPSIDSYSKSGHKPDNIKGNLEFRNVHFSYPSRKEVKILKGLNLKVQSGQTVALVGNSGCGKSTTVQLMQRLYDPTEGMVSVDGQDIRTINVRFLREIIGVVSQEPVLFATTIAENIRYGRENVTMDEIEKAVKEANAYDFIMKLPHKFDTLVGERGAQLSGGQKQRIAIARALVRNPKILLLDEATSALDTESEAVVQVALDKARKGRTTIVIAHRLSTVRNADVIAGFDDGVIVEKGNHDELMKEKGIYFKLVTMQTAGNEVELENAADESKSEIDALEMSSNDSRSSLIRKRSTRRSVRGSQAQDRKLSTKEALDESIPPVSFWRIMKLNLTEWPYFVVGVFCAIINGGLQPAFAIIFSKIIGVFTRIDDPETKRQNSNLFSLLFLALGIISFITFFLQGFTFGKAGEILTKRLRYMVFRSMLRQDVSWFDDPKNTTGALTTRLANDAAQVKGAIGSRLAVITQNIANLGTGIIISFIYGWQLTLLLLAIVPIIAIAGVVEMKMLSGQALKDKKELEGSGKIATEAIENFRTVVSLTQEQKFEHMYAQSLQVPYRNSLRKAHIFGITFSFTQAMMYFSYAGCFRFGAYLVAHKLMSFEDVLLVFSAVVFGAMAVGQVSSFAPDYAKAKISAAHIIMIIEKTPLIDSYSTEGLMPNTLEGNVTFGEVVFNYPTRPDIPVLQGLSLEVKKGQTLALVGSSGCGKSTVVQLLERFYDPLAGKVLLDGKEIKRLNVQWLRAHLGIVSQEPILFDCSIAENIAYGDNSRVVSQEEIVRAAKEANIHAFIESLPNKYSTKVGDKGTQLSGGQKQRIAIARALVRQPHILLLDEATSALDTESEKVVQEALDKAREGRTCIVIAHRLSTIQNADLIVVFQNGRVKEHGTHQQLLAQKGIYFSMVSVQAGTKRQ

SMILES	period change [1]	fold change [2, 9]	fold change [2, 10]	cell count [2, 11]	cell count [2, 12]	z-score [3]	inhibition [4]	fluorescence ratio (interference) [5]	fluorescence slope change [6]	survival [7]	parasite load remaining [8]	viability [8]
N=C(N)SCCc1cccc(CCSC(=N)N)c1	0.115 h (inactive)	1.01 (inactive)	0.632	6390	6310							
CN(C)C(=O)/N=N/C(=O)N(C)C	0.015 h (inactive)	1.04 (inactive)	1.27	10000	9690	-1.03 (inactive)						
Cc1nc(N=Nc2cc(S(=O)(=O)O)c3cc([N+](=O)[O-])cc(S(=O)(=O)O)c3c2)c(COP(=O)(O)O)c(C=O)c1O	-0.275 h (inactive)	1.02 (inactive)	1.61	10500	10300	1.9 (active)	58% (active)	0.8 (active)				
CNc1ncnc2c1ncn2[C@H]1C[C@H](OP(=O)(O)O)[C@@H](COP(=O)(O)O)O1	-0.03 h (inactive)	1.08 (inactive)	1.03	10600	9840	0.465 (inactive)	-4% (inactive)	1 (inactive)				
CC[C@@]1([C@@H]2O[C@@H]([C@H]3O[C@@](O)(CO)[C@H](C)C[C@@H]3C)C[C@@H]2C)CC[C@H]([C@]2(C)CC[C@]3(C[C@H](O)[C@@H](C)[C@@H]([C@@H](C)[C@@H](OC)C(C)C(=O)O)O3)O2)O1 (stereo partly specified)		1.05 (inactive)	1.84	1810	1730				168% (active)	0.417 (inactive)		
CCCCCC(O)c1cccc(OCc2ccc3ccccc3n2)c1 (stereo unspecified)	0.015 h (inactive)	0.911 (inactive) and 0.978 (inactive)	1.06 and 0.946	5590 and 5690	6140 and 5820		1% (inactive)	0.9 (inactive)		78.8 (inactive)		
CC(=O)O[C@H]1CC2(C)[C@@H](C[C@@H](O)[C@H]3[C@@]4(C)CC[C@@H](O)[C@@H](C)[C@@H]4CC[C@@]32C)C1=C(CCC=C(C)C)C(=O)O (stereo partly specified)	-0.06 h (inactive)	0.982 (inactive)	1.41	9740	9920	4.71 (active)	-2% (inactive)	1 (inactive)				
O=C1O/C(=C/Br)CCC1c1cccc2ccccc12 (stereo unspecified)	-0.24 h (inactive)	0.964 (inactive)	0.87	4330	4490		0% (inactive)	1 (inactive)				
Nc1nc(SCc2ccc([N+](=O)[O-])cc2)c2ncn([C@@H]3O[C@H](CO)[C@H](O)C3O)c2n1 (stereo partly specified)	-0.105 h (inactive)	1.08 (inactive)	0.784	10100	9310	-0.085 (inactive)	-2% (inactive)	0.9 (inactive)				
CCC[C@@H]1C[C@@H](C(=O)N[C@@H]([C@H]2O[C@H](SC)[C@H](O)[C@@H](O)[C@@H]2O)[C@@H](C)O)N(C)C1		0.982 (inactive) and 0.853 (inactive)	0.967 and 1.36	11000 and 8020	11200 and 9400	1.21 (inactive)					53.4% (inactive) and 46.6% (inactive)	129% and 47.8%
N=S(=O)(O)Cc1noc2ccccc12	0.1 h (inactive)	0.955 (inactive)	2.62	9240	9680	0.5 (inactive)	1% (inactive)	1 (inactive)				
O[C@@H]1[C@@H](O)C=C2CCN3Cc4cc5c(cc4[C@H]1C23)OCO5 (stereo partly specified)		0.89 (inactive)	1.09	2250	2530				10.1% (inactive)	0.583 (inactive)	-0.065% (active)	101%
C[N+](C)(C)CCOP(=O)(O)OP(=O)([O-])OC[C@H]1O[C@@H](n2ccc(N)nc2=O)C(O)[C@H]1O (stereo partly specified)		1.01 (inactive)	1.19	10900	10800	0.115 (inactive)	-3% (inactive)	1 (inactive)				
CCOC(=O)C12CC1/C(=N/O)c1ccccc1O2 (stereo unspecified)	-0.125 h (inactive)	1.06 (inactive)	2.7	9720	9140	0.485 (inactive)						
NC(N)=[N+]1CCc2ccccc2C1	-0.15 h (inactive)	1.01 (inactive)	1.06	8570	8500	-0.075 (inactive)	-1% (inactive)	1.1 (inactive)				
N=c1c[n+](N2CCOCC2)[n-]o1	0.03 h (inactive)	1 (inactive) and 0.984 (inactive)	2.22 and 1.55	10300 and 10500	10300 and 10700	-0.02 (inactive) and 0.005 (inactive)	-1% (inactive) and -5% (inactive)	1 (inactive)				
NC[C@H]1O[C@@H](n2cnc3c(N)ncnc32)[C@H](O)[C@@H]1O		1.07 (inactive)	1.37	9860	9210	1.03 (inactive)	-3% (inactive)	1 (inactive)				
Cc1ccc2c(c1)C(N1CCN(C)CC1)=Nc1cccnc1N2	0.2 h (inactive)	1 (inactive)	1.15	8670	8630	0.01 (inactive)	-2% (inactive)	1 (inactive)				
